Test results taken from PubChem BioAssay (NCATS).
Records with an inconclusive call do not appear. A call without a number means that no potency is given here. Values without a mark were called inactive. Calls of active or inactive are those of the source. Calls come from the whole dose curve; as a rule, active = well fitted inhibition curve with a large enough effect; inconclusive = small, poorly fitted or top-dose-only effect; inactive = flat fitted curve, though single readings scatter.

Assay: P-glycoprotein substrates identified in KB-8-5-11 adenocarcinoma cell line, qHTS therapeutic library screen (AID 1346987); note: nearly all actives have a fitted effect of over 65% in size
Conditions: KB-8-5-11 (P-gp overexpressing) viability, CellTiter-Glo, 72 h; series mostly up to 44.5 µM
Outline: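 Compounds are pinned in dose-response onto KB-8-5-11 cells (500 cells/well, colchicine-free medium) and left 72 h at 37 degree C. CellTiter-Glo luminescence then yields AC50 values.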
Potency is the fitted concentration of half-maximal effect.

Compound	Potency	activity change, negative = cytotoxicity
CC1OC2OC(=O)C3(C)CC4=C(CO)C5=C(CC(=O)C4(C)C(C1=O)C23)C(C)(C)OC(=O)C5 (centres undefined)	inactive	
CC(C)=CCC[C@](C)(O[C@@H]1O[C@H](CO)[C@@H](O)[C@H](O)[C@H]1O)[C@H]1CC[C@]2(C)[C@@H]1[C@H](O)CC1[C@@]3(C)CC[C@H](O)C(C)(C)C3[C@@H](O[C@@H]3O[C@H](CO)[C@@H](O)[C@H](O)[C@H]3O[C@@H]3OC[C@@H](O)[C@H](O)[C@H]3O)C[C@]12C (some centres undefined)		-2.05% [at 9.29 µM]
C=C1C[C@]23C[C@H]1CC[C@H]2[C@@]12CC[C@H](O)[C@@](C)(C(=O)O1)[C@H]2[C@@H]3C(=O)O	inactive	
COc1cc2ncnc(N3CCC(Oc4cnc5ccccc5n4)C3)c2cc1OC (centres undefined)	461 nM (active)	
C[C@@H]1CN(Cc2ccccc2)C[C@H]1c1nc2c(cnn2C2CCOCC2)c(=O)[nH]1	inactive	
C[C@@H]1CC[C@]2(C(=O)OC3OC(CO)C(O)C(O)C3O)CC[C@]3(C)C(=CCC4[C@@]5(C)CC[C@H](O)[C@](C)(C(=O)O)C5CC[C@]43C)C2[C@]1(C)O (some centres undefined)	inactive	
C[C@@H]1C(=O)O[C@H]2C[C@]34[C@H]5C[C@@H](C(C)(C)C)[C@]36[C@@H](OC(=O)[C@H]6O)O[C@]4(C(=O)O5)[C@]21O	inactive	
O=C(O[C@H]1[C@@H]2C[C@@H]3OC[C@](O)([C@@H]1Cl)[C@H]2C(O[C@@H]1O[C@H](CO)[C@@H](O)[C@H](O)[C@H]1O)O3)c1ccc(O)c(O)c1 (some centres undefined)	inactive	
NC(=O)c1cccc2cn(-c3ccc(C4CCCNC4)cc3)nc12 (centres undefined)	inactive	
CCCOC(c1cc2nccc(C(=O)O)c2[nH]1)c1ccccc1Cl (centres undefined)	inactive	
CC(O)/C=C/C1C(C)C(O[C@@H]2O[C@H](CO)[C@@H](O)[C@H](O)[C@H]2O)C(O)CC1(C)C (some centres undefined)	inactive	
O=C1CCC(c2ccccc2)(C2CCN(Cc3ccc(I)cc3)CC2)C(=O)N1 (centres undefined)	inactive	
C[C@H]1CC[C@@]2(OC1)O[C@H]1CC3C4CC[C@H]5C[C@@H](O)[C@H](O)C[C@]5(C)C4=CC(=O)[C@]3(C)[C@H]1[C@@H]2C (some centres undefined)	inactive	
C[C@@H]1O[C@@H](O[C@H]2[C@@H]3C=CO[C@@H](O[C@@H]4O[C@H](CO)[C@@H](O)[C@H](O)[C@H]4O)[C@@H]3[C@@]3(CO)O[C@@H]23)[C@H](OC(=O)/C=C/c2ccc(O)c(O)c2)[C@H](O)[C@H]1O	inactive	
C=CC(C)(C)c1[nH]c2cc3c(cc2c1CC1NC(=O)C2CCCN2C1=O)C=CC(C)(C)O3 (centres undefined)	inactive	
CS(=O)(=O)N(CC(=O)NCC1CC1)c1cc(C(F)(F)F)ccc1Cl	inactive	
COc1ccc(/C=C/C(=O)O[C@@H]2[C@@H](O)[C@H](C)O[C@@H](O[C@H]3[C@@H]4C=CO[C@@H](O[C@H]5O[C@@H](CO)[C@H](O)[C@@H](O)[C@@H]5O)[C@@H]4[C@@]4(CO)O[C@@H]34)[C@@H]2OC(C)=O)cc1	inactive	
CC(C)C[C@H](CC(=O)NO)C(=O)N[C@@H](Cc1ccc2ccccc2c1)C(=O)N[C@@H](C)C(=O)NCCN	inactive	
CC1=C(C)C(=O)OC(C(C)C2CCC3C4CC=C5CC(OC6OC(COC7OC(CO)C(O)C(O)C7O)C(O)C(O)C6O)CC(O)C5(C)C4CCC23C)C1 (centres undefined)	inactive	
O=C(CCCCN1CCOCC1)Nc1ccc(-c2cccnc2)cc1	inactive	
Cc1cc(C)c(CNC(=O)c2cc(-c3ccc(CN4CCOCC4)cc3)cc3c2cnn3C2CCCC2)c(=O)[nH]1	inactive	
C[S+](CC[C@H](N)C(=O)[O-])C[C@H]1O[C@@H](n2cnc3c(N)ncnc32)[C@H](O)[C@@H]1O (some centres undefined)	inactive	
C[C@@H](Oc1cc(-n2cnc3ccc(OC4CCN(C)CC4)cc32)sc1C(N)=O)c1ccccc1C(F)(F)F	206 nM (active)	
O=S(=O)(c1ccccc1)c1cnc2c(N3CCNCC3)cccc2c1	inactive	
CC(C)[C@H]1CC[C@@]2(O)COC(=O)[C@H]2[C@@H]1/C=C(\CO)C(=O)O	inactive	
CC(=O)c1c(O)cc(O[C@@H]2O[C@H](CO)[C@@H](O)[C@H](O)[C@H]2O)cc1O	inactive	
O=C1CCC=CC1(O)C(=O)OCc1ccccc1O[C@@H]1O[C@H](CO)[C@@H](O)[C@H](O)[C@H]1O (some centres undefined)	inactive	
CC(Oc1ccc2[nH]nc(/C=C/c3cnn(CCO)c3)c2c1)c1c(Cl)cncc1Cl (centres undefined)	1030 nM (active)	
O=C1NC(=O)C(c2cn3c4c(cccc24)CCC3)C1c1c[nH]c2ccccc12 (centres undefined)	1300 nM (active)	
